In PubChem BioAssay (NCATS):
Some of the results follow. Inconclusive results are not listed. Calls of active or inactive are those of the source. Calls follow the shape of the dose curve; as a rule, active = well fitted inhibition curve with a large enough effect; inconclusive = small, poorly fitted or top-dose-only effect, or another doubt; inactive = no such curve, though single readings can be large or run the other way.

Each molecule was assayed against DNA polymerase kappa (Homo sapiens) (UniProt Q9UBT6) (assay: qHTS for Inhibitors of Polymerase Kappa: Confirmatory Assay for Cherry-picked Compounds (AID 720501)). Settings: purified Pol-kappa, fluorescent strand-displacement substrate.
Chain of DNA polymerase kappa (Homo sapiens) (Q9UBT6 whole entry, looked up): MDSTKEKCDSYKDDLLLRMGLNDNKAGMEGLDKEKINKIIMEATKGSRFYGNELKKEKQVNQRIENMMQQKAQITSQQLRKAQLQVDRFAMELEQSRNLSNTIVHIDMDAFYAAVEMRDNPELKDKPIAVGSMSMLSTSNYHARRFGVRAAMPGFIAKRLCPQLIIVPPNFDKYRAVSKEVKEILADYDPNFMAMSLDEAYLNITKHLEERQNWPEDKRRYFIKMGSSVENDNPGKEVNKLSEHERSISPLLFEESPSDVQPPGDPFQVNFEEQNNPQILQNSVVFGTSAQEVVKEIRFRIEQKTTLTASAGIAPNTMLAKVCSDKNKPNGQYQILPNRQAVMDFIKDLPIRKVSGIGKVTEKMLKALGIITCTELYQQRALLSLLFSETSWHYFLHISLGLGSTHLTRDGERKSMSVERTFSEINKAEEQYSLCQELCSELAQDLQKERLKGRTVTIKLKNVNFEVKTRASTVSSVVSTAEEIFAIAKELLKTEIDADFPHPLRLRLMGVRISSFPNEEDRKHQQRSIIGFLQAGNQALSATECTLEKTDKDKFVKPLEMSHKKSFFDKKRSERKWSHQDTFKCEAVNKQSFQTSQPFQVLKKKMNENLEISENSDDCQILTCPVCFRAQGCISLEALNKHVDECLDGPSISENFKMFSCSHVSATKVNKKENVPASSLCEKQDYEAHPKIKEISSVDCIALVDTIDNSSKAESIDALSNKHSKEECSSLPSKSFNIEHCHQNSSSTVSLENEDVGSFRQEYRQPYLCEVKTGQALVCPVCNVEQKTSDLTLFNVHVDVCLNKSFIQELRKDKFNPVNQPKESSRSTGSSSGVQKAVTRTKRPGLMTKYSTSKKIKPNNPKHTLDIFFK
From the text: The processing and repair of DNA inter-strand crosslinks (ICL) in eukaryotic cells are extremely complex, potentially involving multiple DNA repair and damage tolerance pathways, including homologous recombination, nucleotide excision repair, translesion synthesis (TLS), and cell cycle checkpoints. […] A 1536-well format, fluorescence based, high-throughput screen (AID 588579) was developed in collaboration with the Oregon Health & Science University to screen for inhibitors of the Pol-kappa enzyme. This assay was used to validate the activity of the selected compounds from the primary screen against the human Pol-kappa. Inhibition is the desired outcome for this assay. NIH Chemical Genomics Center [NCGC] NIH Molecular Libraries Probe Centers Network [MLPCN] MLPCN Grant: MH094179 Assay Submitter (PI): Stephen Lloyd, Oregon Health & Science University
Three microliters of reagents (buffer in column 3 and 4 as negative control and 10 nM Pol-kappa in columns 1, 2, and 5-48) were dispensed into a 1536-well black solid-bottom plate. Compounds (23 nL) were transferred via Kalypsys pin tool equipped with 1536-pin array. The plates were then incubated for 15 min at room temperature, and 1 uL of substrate was added to start the reaction for a final concentration of 50 nM. The substrate was made by the annealing of unlabeled oligodeoxynucleotide primer (59-[…]-39) and TAMRA-labeled reporter strand (59-[…]-6-TAMRA-39) to oligodeoxynucleotide template labeled with BHQ-2 (59-BHQ-2-[…]-39) described in detail at the Yamanaka et.al. (PLOS, 2012) reference paper. The assay plates were initially read after 0 min and again after 10 min of kinetic reaction using the PerkinElmer Viewlux reader equipped with 525 nm excitation and 598 nm emission filters.
Potency is read from the fitted curve at half-maximal effect.

Potency, active:
O=C1NN(c2ccccc2)C(=O)/C1=C/c1ccc(-c2cccc(C(=O)O)c2)o1 16.8 µM, COCCNC(=O)Nc1ccc2nc(-c3ccco3)c(-c3ccco3)nc2c1 3.77 µM, NC(CSC(c1ccccc1)(c1ccccc1)c1ccc(-c2ccccc2)cc1)C(=O)O (stereo not given) 67 µM, COc1ccc2[nH]c3c(C)c4cc[n+](C)cc4c(C)c3c2c1 1.34 µM, COc1cc(/C=C2/C(=O)NN(c3ccc(F)cc3)C2=O)cc([N+](=O)[O-])c1O 37.7 µM, CCc1nc2cccnc2n1-c1ccc(C(=O)O)cc1 18.9 µM, CN(C)CCNC(=O)c1ccc(Cl)c2cc3ccccc3nc12 21.2 µM, O=C(c1cc2c(s1)CCC2)N1CCN(c2ccccc2)CC1 42.3 µM, O=C(O)c1ccc(NS(=O)(=O)c2ccc3c(c2)C(=O)c2cc(S(=O)(=O)Nc4ccc(C(=O)O)cc4)ccc2-3)cc1 16.8 µM, O=C(O)C(c1ccccc1)N1C(=O)/C(=C\c2ccc(-c3cccc(Cl)c3)o2)SC1=S (stereo not given) 29.9 µM, O=C(O)C1CCN(c2ccc([N+](=O)[O-])cc2[N+](=O)[O-])CC1 42.3 µM, COc1ccc(CNC(=O)c2nnn(CC(=O)Nc3cc(C)cc(C)c3)c2N)cc1 47.4 µM, CCOc1ccccc1/C=c1\sc2nc(-c3ccco3)nn2c1=O 47.4 µM, CCOc1cccc2c1N[C@@H](c1ccc(C(=O)O)cc1)[C@H]1CC=C[C@@H]21 2.38 µM, O=C1COc2c1ccc(O)c2O 6.7 µM, Cc1ccc(-c2nn(-c3ccccc3)cc2/C=C2\SC(=S)N(CCCCCC(=O)O)C2=O)o1 33.6 µM, Cc1cc(/C=C2\SC(=O)N(C)C2=O)c(C)n1-c1cccc(C(=O)O)c1 9.47 µM, Cc1ccc(-c2nc(SCc3ccc(Br)cc3)n3[nH]c(=O)cc3n2)cc1 16.8 µM, COc1ccccc1C(=O)N/C(=C/c1ccco1)C(=O)Nc1ccc(C(=O)O)cc1 15 µM, Cc1ccc2cc(/C=N/Nc3ccc(C(=O)O)cc3)c(Cl)nc2c1 26.7 µM
